Details in all cases: mRNA level, 48 h; actives raise or lower the signal
Read-out in one assay: CYP2C9 (gene 1559)
Put plainly: LTEA_HepaRG_CYP2C9: Life Technologies and Expression Analysis (LTEA) Assay for CYP2C9 using HepaRG (AID 2283484). In short, it runs like this:
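Eight-point concentration-response (highest 100 uM, half-log dilutions) in HepaRG cells for 48 h; CYP2C9 expression by qRT-PCR normalized to ACTB, GAPDH, POLR2A. Bidirectional fit, DMSO baseline.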

Read-out in the next assay: CYP2E1 (gene 1571)
Put plainly: LTEA_HepaRG_CYP2E1: Life Technologies and Expression Analysis (LTEA) Assay for CYP2E1 using HepaRG (AID 2283485). In a few lines: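 Assay uses 48 h exposure of HepaRG hepatic cells, eight concentrations to 100 uM. Expression of CYP2E1 is quantified by TaqMan qRT-PCR with ACTB, GAPDH and POLR2A normalization; curves fitted in both directions relative to vehicle.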

Read-out in another assay: CYP4A11 (gene 1579)
Nature of the assay: LTEA_HepaRG_CYP4A11: Life Technologies and Expression Analysis (LTEA) Assay for CYP4A11 using HepaRG (AID 2283486). In a few lines:
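CYP4A11 transcript levels were quantified by TaqMan qRT-PCR after HepaRG human liver cells were treated for 48 hours with test chemicals (top 100 uM, half-log dilutions, 0.5% DMSO). Gain or loss of signal was fitted relative to DMSO.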

Read-out in assay [1]: Cytochrome P450 3A4 (Homo sapiens) (UniProt P08684)
Nature of the assay: LTEA_HepaRG_CYP3A4: Life Technologies and Expression Analysis (LTEA) Assay for CYP3A4 using HepaRG (AID 2283487). In a few lines: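 CYP3A4 transcript measured by TaqMan qRT-PCR and normalized to three housekeeping genes after 48 h chemical exposure of human HepaRG cells. Top concentration 100 uM, half-log steps, 0.5% DMSO vehicle; gain or loss fitted against DMSO baseline.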

Read-out in assay [2]: DNA damage-inducible transcript 3 (DDIT3), DDIT3 (gene 1649)
Put plainly: LTEA_HepaRG_DDIT3: Life Technologies and Expression Analysis (LTEA) Assay for DNA damage-inducible transcript 3 (DDIT3) using HepaRG (AID 2283488). In short, it runs like this: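 Eight-point concentration-response (100 uM highest, half-log dilutions) in HepaRG, 48 h, duplicate wells. Endpoint: qRT-PCR mRNA, normalized (ACTB, GAPDH, POLR2A), bidirectional fitting with DMSO as baseline.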

Read-out in assay [3]: Pro-epidermal growth factor (Homo sapiens) (UniProt P01133)
Put plainly: LTEA_HepaRG_EGF: Life Technologies and Expression Analysis (LTEA) Assay for Epidermal growth factor (EGF) using HepaRG (AID 2283489). In a few lines:
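qRT-PCR readout of EGF transcript after 48 h chemical exposure of HepaRG cells; eight concentrations from 100 uM down in half-log steps, duplicate wells, 0.5% DMSO vehicle. Bidirectional curve fitting against DMSO baseline.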

Read-out in assay [4]: Early growth response protein 1 (EGR1) transcription factor, EGR1 (gene 1958)
Put plainly: LTEA_HepaRG_EGR1: Life Technologies and Expression Analysis (LTEA) Assay for Early growth response protein 1 (EGR1) transcription factor using HepaRG (AID 2283490). In a few lines: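 EGR1 expression change in human HepaRG after 48 h chemical exposure, assessed by housekeeping-normalized qRT-PCR; concentration-response up to 100 uM, fitted in both directions against DMSO controls.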

Read-out in assay [5]: Ezrin (EZR), EZR (gene 7430)
Nature of the assay: LTEA_HepaRG_EZR: Life Technologies and Expression Analysis (LTEA) Assay for Ezrin (EZR) using HepaRG (AID 2283491). In a few lines: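 HepaRG, 48 h chemical exposure, 8-pt half-log series from 100 uM, 0.5% DMSO vehicle, duplicates. Read-out: EZR mRNA by TaqMan qRT-PCR (Fluidigm array), housekeeping-normalized; bidirectional curve fit vs DMSO baseline.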

Read-out in a further assay: CYP3A5 (gene 1577)
Put plainly: LTEA_HepaRG_CYP3A5: Life Technologies and Expression Analysis (LTEA) Assay for CYP3A5 using HepaRG (AID 2283493). In a few lines: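 Readout was CYP3A5 mRNA by qRT-PCR. HepaRG cultures were exposed for 48 h in serum-free induction medium to chemicals at up to 100 uM, and responses were fitted in both directions relative to DMSO vehicle.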

Read-out in assay [6]: Fatty Acid-Binding Protein 1 (FABP1), FABP1 (gene 2168)
Nature of the assay: LTEA_HepaRG_FABP1: Life Technologies and Expression Analysis (LTEA) Assay for Fatty Acid-Binding Protein 1 (FABP1) using HepaRG (AID 2283494). In short, it runs like this:
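Values reflect bidirectional concentration-response fitting of FABP1 mRNA change against 0.5% DMSO controls. Human HepaRG cultures received eight half-log doses (top 100 uM) for 48 h; expression quantified by TaqMan qRT-PCR with housekeeping-gene normalization.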

Read-out in assay [7]: Cytochrome P450 4A22 (Homo sapiens) (UniProt Q5TCH4)
Put plainly: LTEA_HepaRG_CYP4A22: Life Technologies and Expression Analysis (LTEA) Assay for Cytochrome P450 4A22 (CYP4A22) using HepaRG (AID 2283495). In a few lines: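 HepaRG, 48 h post-plating -> serum-free induction medium; dosed 48 h, duplicate, 8 conc. (100 uM top, half-log), 0.5% DMSO. Readout: CYP4A22 mRNA by qRT-PCR, ACTB/GAPDH/POLR2A normalization; gain/loss fit relative to DMSO.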

Read-out in assay [8]: Cytochrome P450 7A1 (Homo sapiens) (UniProt P22680)
Nature of the assay: LTEA_HepaRG_CYP7A1: Life Technologies and Expression Analysis (LTEA) Assay for Cytochrome P450 7A1 (CYP7A1) using HepaRG (AID 2283496). In a few lines:
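Using 0.5% DMSO as vehicle and baseline, chemicals were tested in duplicate over an 8-point range from 100 uM on HepaRG cells for 48 h; qRT-PCR signals were normalised to ACTB, GAPDH and POLR2A.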

Read-out in assay [9]: Glutathione S-Transferase (GSTA2), GSTA2 (gene 2939)
Nature of the assay: LTEA_HepaRG_GSTA2: Life Technologies and Expression Analysis (LTEA) Assay for Glutathione S-Transferase (GSTA2) using HepaRG (AID 2283497). In a few lines: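 Oxidative-stress marker GSTA2 is quantified by TaqMan qRT-PCR in HepaRG cultures treated 48 h across an eight-point range to 100 uM. Expression is normalized to endogenous controls and compared with 0.5% DMSO vehicle.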

Read-out in assay [10]: Glutamate-cysteine ligase catalytic (GCLC), GCLC (gene 2729)
Put plainly: LTEA_HepaRG_GCLC: Life Technologies and Expression Analysis (LTEA) Assay for Glutamate-cysteine ligase catalytic (GCLC) using HepaRG (AID 2283498). In a few lines: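 Oxidative-stress marker GCLC is measured as mRNA change in human HepaRG liver cells after 48 h chemical treatment in 0.5% DMSO, eight concentrations from 100 uM. Activity is fitted bidirectionally against vehicle.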

Read-out in assay [11]: growth arrest and DNA damage 45 (GADD45G), GADD45G (gene 10912)
Nature of the assay: LTEA_HepaRG_GADD45G: Life Technologies and Expression Analysis (LTEA) Assay for growth arrest and DNA damage 45 (GADD45G) using HepaRG (AID 2283499). In a few lines: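 HepaRG, 48 h exposure, top 100 uM, half-log 8-point series, 0.5% DMSO vehicle, duplicates. Readout: GADD45G transcript by qRT-PCR (Fluidigm array), housekeeping-normalised (ACTB/GAPDH/POLR2A). Bidirectional curve fit vs DMSO baseline.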

Read-out in assay [12]: Glutamate-cysteine ligase regulatory (GCLM), GCLM (gene 2730)
Put plainly: LTEA_HepaRG_GCLM: Life Technologies and Expression Analysis (LTEA) Assay for Glutamate-cysteine ligase regulatory (GCLM) using HepaRG (AID 2283500). In short, it runs like this: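 In this multiplexed HepaRG gene-expression assay, GCLM mRNA change after 48 h treatment (8 concentrations, max 100 uM) was scored against DMSO by bidirectional curve fitting.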

Read-out in assay [13]: Glutathione S-transferase M3 (GSTM3), GSTM3 (gene 2947)
Nature of the assay: LTEA_HepaRG_GSTM3: Life Technologies and Expression Analysis (LTEA) Assay for Glutathione S-transferase M3 (GSTM3) using HepaRG (AID 2283501). In short, it runs like this:
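qRT-PCR read-out of GSTM3 transcript, normalized to three housekeeping genes, from human HepaRG cells after 48 h chemical exposure. Eight-point half-log series, top 100 uM, 0.5% DMSO vehicle; gain or loss fitted relative to DMSO baseline.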

Read-out in assay [14]: Heat shock 70 kDa protein 1 (HSPA1A), gene 3303
Put plainly: LTEA_HepaRG_HSPA1A: Life Technologies and Expression Analysis (LTEA) Assay for Heat shock 70 kDa protein 1 (HSPA1A) using HepaRG (AID 2283502). In short, it runs like this:
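An oxidative-stress marker readout: HepaRG cells treated 48 h in duplicate with an eight-point series (highest 100 uM) had HSPA1A mRNA quantified by TaqMan qRT-PCR. Activity was fitted in both directions using 0.5% DMSO as baseline.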

Activity calls are given as the source filed them. How the source made its calls: active means hit-call score of the fitted dose curve at least 0.9, where 1 is the maximum; inactive means score below 0.9.

The results in this text go back to PubChem BioAssay (EPA / NIEHS).

Sequence of Cytochrome P450 3A4 (Homo sapiens) (P08684 whole entry, looked up): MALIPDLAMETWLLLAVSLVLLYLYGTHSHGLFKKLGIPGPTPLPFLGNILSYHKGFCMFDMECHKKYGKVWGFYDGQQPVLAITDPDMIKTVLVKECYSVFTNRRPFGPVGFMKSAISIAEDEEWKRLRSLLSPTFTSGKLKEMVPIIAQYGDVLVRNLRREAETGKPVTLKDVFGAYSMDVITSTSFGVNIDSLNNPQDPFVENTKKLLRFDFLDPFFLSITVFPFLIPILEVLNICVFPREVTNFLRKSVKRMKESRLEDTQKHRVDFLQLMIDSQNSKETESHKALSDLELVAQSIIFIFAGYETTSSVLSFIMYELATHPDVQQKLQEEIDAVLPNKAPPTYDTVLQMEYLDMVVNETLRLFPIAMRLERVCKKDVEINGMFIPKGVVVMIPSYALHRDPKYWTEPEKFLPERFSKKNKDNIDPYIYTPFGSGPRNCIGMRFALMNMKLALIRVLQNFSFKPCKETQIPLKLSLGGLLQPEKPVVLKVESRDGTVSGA

In the case of `Cc1ccc(N)c(N)c1`, the outcome (with CYP2C9 (gene 1559); with CYP4A11 (gene 1579); in assay [1]; in assay [2]; in [3]; in assay [4]) was inactive. The result (in assay [5]; with CYP3A5 (gene 1577); in assay [7]; in [8]; in [10]; in assay [11]) was inactive. Further, the outcome in [12], in assay [13] and in assay [14] was inactive. The figures for the AC50 (in the assay with CYP2E1 (gene 1571); in assay [6]; in assay [9]) were 50 µM (active), 74.8 µM (active) and 28.9 µM (active), respectively.
Consider `Oc1ccccc1Cl`, for which the outcome (in the assay with CYP2C9 (gene 1559); with CYP2E1 (gene 1571); with CYP4A11 (gene 1579); in [1]; in assay [2]; in assay [3]) was inactive. The result (in assay [4]; in assay [5]; in the assay with CYP3A5 (gene 1577); in assay [6]; in assay [7]; in [8]) was inactive. The call in assay [9], in assay [10], in [11], in [12] and in [14] was inactive.
`O=C(N[C@H](c1ccccc1)[C@@H]1CN2CCC1CC2)c1c(Cl)ccc(C(F)(F)F)c1Cl`: the AC50 with CYP2C9 (gene 1559) was 69.5 µM (active); in the assay with CYP2E1 (gene 1571) it was 44.5 µM (active); with CYP4A11 (gene 1579) it was 35.4 µM (active); in [1], 81.2 µM (active); in assay [2], 36.3 µM (active); in assay [3], 73.1 µM (active). The concentration at half-maximal activity (AC50) in assay [4] is 87.5 µM (active); in assay [5], 2.42 µM (active); in [6] it was 85.1 µM (active); in assay [7] it was 14.6 µM (active); in assay [8], 80.1 µM (active); in assay [9], 73.7 µM (active). Moreover, the AC50 in assay [11] is 21.4 µM (active); in [14] it was 73.8 µM (active). The result (in the assay with CYP3A5 (gene 1577); in assay [10]; in [12]; in assay [13]) was inactive.
`O=C(Nc1ccccc1)c1ccccc1I`: the AC50 was 50 µM (active) with CYP2C9 (gene 1559); 32 µM (active) with CYP2E1 (gene 1571); 21.7 µM (active) in [6]; 28.9 µM (active) in [8]; 29.2 µM (active) in [10]; 10.3 µM (active) in assay [11]. For the same compound, in [12], the AC50 is 50 µM (active). Also, the compound was called inactive (in the assay with CYP4A11 (gene 1579); in assay [1]; in assay [2]; in assay [3]; in [4]; in assay [5]). For the same compound, the call (with CYP3A5 (gene 1577); in [7]; in assay [9]; in assay [14]) was inactive.

As usually defined, the AC50 is the concentration at which the activity in the assay is half-maximal.
